Data on 18 molecules can be found in PubChem BioAssay (NCATS).

Unmarked numbers belong to inactive results. Inconclusive results are not listed. Active and inactive are the calls of the source. Unless noted, calls come from the whole dose curve; as a rule, active = well fitted curve in the direction sought with a large enough effect; inconclusive = small, poorly fitted or top-dose-only effect, or another doubt; inactive = no such curve, though single readings can be large; an effect the other way counts as inactive or inconclusive.

Assay [1] is described as follows: Cell Viability - Mesenchymal (AID 546).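 Note: cells exposed to compound for 40 hours before reading.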 A digest of the protocol:
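AC50 values reflect the drop in intracellular ATP in a human kidney mesenchymal line derived from normal glomeruli. Treatment lasts 40 hr at 37 °C in complete medium, and the signal comes from CellTiter-Glo luminescence.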

Assay [2] can be described thus: Cellular Toxicity (caspase-3) HepG2 (AID 654).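 Note: cells exposed to compound for 16 hours before reading; 0% = DMSO alone and 100% = caspase signal from 100 µM tamoxifen.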 A digest of the protocol: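 HepG2 cells (1500/well) were treated 16 h at 37 °C in complete medium, then caspase 3/7 activity was read by Caspase-Glo luminescence. Data were normalized to DMSO and 100 uM tamoxifen; AC50 came from Hill-equation fits of qHTS concentration-response.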
Assay [3] can be described thus: Cellular Toxicity (caspase-3) Jurkat (AID 655).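 Note: cells exposed to compound for 16 h at 37 °C before reading.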 The note with it: Jurkat caspase-3 activation, luminescence, DMSO = 0%, tamoxifen = 100%; at 92.2 µM (top of the series). A digest of the protocol:
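5000 Jurkat cells/well; compound 16 hr, 37 °C; Caspase-Glo 3/7 added, 20 min RT; luminescence read. Norm: DMSO = 0%, tamoxifen 100 uM = 100%. AC50, Hill model.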

A short description of assay [4]: Cellular Toxicity (caspase-3) SHSY5Y (AID 657). A digest of the protocol:
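qHTS, SH-SY5Y, 1500 cells/well, 5 h pre-incubation 37 °C; compound 16 h 37 °C; Caspase-Glo 3/7 1 h RT; luminescence. Norm.: DMSO = 0, 10 uM staurosporine = 100%. Hill fit → AC50.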

The nature of assay [5]: Cellular Toxicity (caspase-3) BJ (AID 658).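 Note: 0% = DMSO basal and 100% = 10 µM staurosporine.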 A digest of the protocol:
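Readout: Caspase-Glo 3/7 luminescence increase in BJ cells after 16 hr treatment at 37 °C. Staurosporine and tamoxifen served as positive controls; AC50 values came from Hill modelling of data normalized to DMSO and 10 uM staurosporine.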

The nature of assay [6]: Cellular Toxicity (caspase-3) MRC-5 (AID 659).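 Note: 0% = DMSO basal and 100% = 10 µM staurosporine.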 A digest of the protocol: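 Concentration-dependent caspase 3/7 activation is measured in human normal lung fibroblasts (MRC-5) following 16-hour treatment. AC50 values come from standard Hill-equation modeling of luminescence normalized to DMSO and 10 uM staurosporine.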
The nature of assay [7]: Cellular Toxicity (caspase-3) Mesangial (AID 660).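 Note: cells exposed to compound for 16 h before the caspase read.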 A digest of the protocol: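 Human renal glomerular mesangial cells, 1000/well, 5 h at 37 C before 16 h compound treatment. Caspase-Glo 3/7 luminescence after 20 min; normalized to DMSO and 100 uM tamoxifen, AC50 from Hill fit.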
A short description of assay [8]: Cellular Toxicity (caspase-3) SK-N-SH (AID 661).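 Note: 0% = DMSO basal and 100% = 10 µM staurosporine.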 A digest of the protocol: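 Human SK-N-SH neuroblastoma cells, 1500/well, were exposed to compounds for 16 hours at 37 °C. Caspase-Glo 3/7 luminescence was normalized to DMSO (basal) and 10 uM staurosporine (100%), and AC50 came from a Hill fit.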
Assay [9] can be described thus: Cellular Toxicity (caspase-3) H-4-II-E (AID 663).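 Note: cells exposed to compound for 16 hr before readout.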 The following applies: Potency: caspase-3 activation. A digest of the protocol: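 Apoptosis induction is scored as increased luminescence from caspase 3/7 substrate cleavage in rat hepatoma H-4-II-E cells exposed to compound for 16 hr. Activity is scaled between DMSO and 100 uM tamoxifen.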
Assay [10] can be described thus: Cellular Toxicity (caspase-3) Hek293 (AID 664).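 Note: cells exposed to compound for 16 h at 37 °C before readout.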 A digest of the protocol:
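HEK293 cells in complete medium treated 16 h at 37 °C, then Caspase-Glo 3/7 luminescence read after 20 min at room temperature. Normalized to DMSO and 100 uM tamoxifen; AC50 from Hill fit of concentration-response.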

Assay [11] is described as follows: Cellular Toxicity (caspase-3) N2a (AID 665).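 Note: compound exposure lasted 16 h at 37 °C before readout.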 A digest of the protocol:
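Mouse N2a neuroblastoma cells, 1500 per well, treated 16 h at 37 °C in complete medium; caspase-3/7 activity by Caspase-Glo luminescence after 1 h. Normalized to DMSO and 10 uM staurosporine; AC50 from Hill fits.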

Assay [12] can be described thus: Cellular Toxicity (caspase-3) NIH 3T3 (AID 666).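 Note: caspase signal read after 16 h compound exposure; 0% = DMSO basal and 100% = 100 µM tamoxifen stimulation.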 A digest of the protocol: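 Mouse NIH 3T3 fibroblasts (1000/well) treated 16 h at 37 C; caspase-3/7 activity measured by Caspase-Glo 3/7 luminescence after 20 min. Normalized to DMSO and 100 uM tamoxifen; AC50 from Hill fits.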
The target of assay [13] is Cytochrome P450 3A4 (Homo sapiens) (UniProt P08684). The assay can be described thus: qHTS Assay for Inhibitors and Substrates of Cytochrome P450 3A4 (AID 884). Note: % is set by controls: 0 for no effect and ±100 for the full control effect; nearly all actives have a fitted effect of over 50% in size. A digest of the protocol: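 20 nM human CYP3A4 with 25 uM Luciferin-PPXE (at KM) in 200 mM KPO4, preincubated 10 min with compound; NADPH regeneration started a 60 min RT reaction. Luciferin detected by luminescence, normalized to 57 uM ketoconazole as full inhibition.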
For orientation: In qHTS, concentration-response curves come from the screen itself.

The target of assay [14] is 3',5'-cyclic-AMP phosphodiesterase 4B (Homo sapiens) (UniProt Q07343). The assay can be described thus: qHTS Assay for Inhibitors of PDE-IV (AID 607; active = well fitted activation curve with a large enough effect in the main read-out, with a control signal flat, not every such curve was filed as active; note: % of control where 0% means no effect). A digest of the protocol:
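The readout is membrane depolarisation from a cAMP-sensing CNG channel, detected with a potential dye at ex 535/em 590. Cells were HEK293-derived (endogenous PDE-IV) at 1000 cells/well, titrated up to 22.9 uM final.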

The target in assay [15] is Cytochrome P450 2C9 (Homo sapiens) (UniProt P11712). In words: qHTS Assay for Inhibitors and Substrates of Cytochrome P450 2C9 (AID 883). Note: nearly all actives have a fitted effect of over 60% in size. Note: potency is the fitted concentration of half-maximal effect. A digest of the protocol:
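Luminescent read-out of deoxyluciferin hydroxylation, normalized to 57uM sulphaphenazole (AC100). Reaction: 10nM enzyme, 100uM Luciferin-H (equal to KM), 25mM KPO4, 10 min compound preincubation, then 60 min with NADPH regeneration, both at 37C.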

Assay [16] is described as follows: Confirmation and Secondary Assay for Modulators of Hemoglobin Beta Chain Splicing at IVS2 654 locus (AID 910).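 Note: HeLa cells stably carrying EGFP split by mutant beta-globin IVS2-654 intron; per-well total GFP intensity by laser scanning cytometry after 2-day treatment; % of control where 0% means no effect.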 A digest of the protocol:
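Readout: per-well total peak green fluorescence (488 nm ex, 500–520 nm em) from objects 5–250 µm, reflecting correct splicing of an EGFP-654 reporter. Compounds were applied for 2 days at 37 °C to overnight-plated HeLa EGFP-654 cells; controls were DMSO and 500 nM IVS2-654 PNA.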

The target of assay [17] is Guanine nucleotide-binding protein G(i) subunit alpha-1 (Homo sapiens) (UniProt P63096). In words: qHTS Assay for Inhibitors of RGS12 GoLoco Motif Activity (Green Fluorophore) (AID 879).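 Note: 0% = labeled peptide with Gαi1 and full inhibition = labeled peptide alone without protein; negative values mean loss of peptide binding seen as reduced polarization.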 A digest of the protocol:
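Fluorescence polarization assay: 50 nM Gαi1 with 10 nM FITC-labeled RGS12 GoLoco peptide in 10 mM Tris pH 7.5, 150 mM NaCl, 0.1 mM GDP, 0.05% NP40, 10 min at room temperature with compound.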

Assay [18] can be described thus: qHTS Assay for Identification of Small Molecule Antagonists for NFkB Signaling Pathway (AID 895; active = well fitted inhibition curve with a large enough effect in the signal ratio, with a control signal flat, not every such curve was filed as active; the % refers to the signal ratio; note: % is set by controls: 0 for no effect and ±100 for the full control effect). A digest of the protocol:
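Beta-lactamase reporter read-out (460 and 530 nm emission ratio, 405 nm excitation, 2 hrs substrate loading RT) after 5 hr stimulation with 10 pM TNF alpha in compound-treated NFkB-bla ME-180 cells in low-serum medium.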

Assay [19] has as its target Cytochrome P450 2D6 (Homo sapiens) (UniProt P10635). In words: qHTS Assay for Inhibitors and Substrates of Cytochrome P450 2D6 (AID 891). Note: potency is the fitted concentration of half-maximal effect; nearly all actives have a fitted effect of over 60% in size. The following applies: recombinant CYP2D6, luciferin-ME EGE luminescence. A digest of the protocol:
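Human CYP2D6 (5 nM) with 30 uM Luciferin-ME EGE (at Km) in 100 mM KPO4, compound preincubated 10 min, then NADPH regeneration system for 60 min at room temperature. Luciferin read by luminescence; normalized to 1.43 uM quinidine.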

Assay [20] addresses Cytochrome P450 2C19 (Homo sapiens) (UniProt P33261). In words: qHTS Assay for Inhibitors and Substrates of Cytochrome P450 2C19 (AID 899). Note: potency is the fitted concentration of half-maximal effect; nearly all actives have a fitted effect of over 60% in size. The following applies: recombinant CYP2C19, luciferin-H EGE luminescence. A digest of the protocol:
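Luminescence readout of luciferin formed from 10uM Luciferin-H EGE (KM level) by 5 nM CYP2C19 in 50mM KPO4. 60 min NADPH-driven reaction at 37C after 10 min compound preincubation; data scaled to 57uM ketoconazole inhibition.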

Chain of Cytochrome P450 2C9 (Homo sapiens) (P11712 whole entry, looked up): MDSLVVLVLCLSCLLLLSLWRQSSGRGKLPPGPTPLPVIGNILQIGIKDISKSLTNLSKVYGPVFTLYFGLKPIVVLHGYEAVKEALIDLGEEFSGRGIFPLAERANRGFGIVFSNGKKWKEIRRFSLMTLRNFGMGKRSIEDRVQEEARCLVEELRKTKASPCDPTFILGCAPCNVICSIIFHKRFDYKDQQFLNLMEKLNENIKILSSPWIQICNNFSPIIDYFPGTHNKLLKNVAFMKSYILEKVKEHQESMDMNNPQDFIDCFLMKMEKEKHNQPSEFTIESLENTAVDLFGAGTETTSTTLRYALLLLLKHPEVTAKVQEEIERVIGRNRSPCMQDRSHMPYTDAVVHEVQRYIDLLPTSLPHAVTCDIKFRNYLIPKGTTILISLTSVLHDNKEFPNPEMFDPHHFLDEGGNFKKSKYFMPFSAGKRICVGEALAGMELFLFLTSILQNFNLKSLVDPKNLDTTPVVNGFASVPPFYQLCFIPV
Chain of 3',5'-cyclic-AMP phosphodiesterase 4B (Homo sapiens) (Q07343 whole entry, looked up): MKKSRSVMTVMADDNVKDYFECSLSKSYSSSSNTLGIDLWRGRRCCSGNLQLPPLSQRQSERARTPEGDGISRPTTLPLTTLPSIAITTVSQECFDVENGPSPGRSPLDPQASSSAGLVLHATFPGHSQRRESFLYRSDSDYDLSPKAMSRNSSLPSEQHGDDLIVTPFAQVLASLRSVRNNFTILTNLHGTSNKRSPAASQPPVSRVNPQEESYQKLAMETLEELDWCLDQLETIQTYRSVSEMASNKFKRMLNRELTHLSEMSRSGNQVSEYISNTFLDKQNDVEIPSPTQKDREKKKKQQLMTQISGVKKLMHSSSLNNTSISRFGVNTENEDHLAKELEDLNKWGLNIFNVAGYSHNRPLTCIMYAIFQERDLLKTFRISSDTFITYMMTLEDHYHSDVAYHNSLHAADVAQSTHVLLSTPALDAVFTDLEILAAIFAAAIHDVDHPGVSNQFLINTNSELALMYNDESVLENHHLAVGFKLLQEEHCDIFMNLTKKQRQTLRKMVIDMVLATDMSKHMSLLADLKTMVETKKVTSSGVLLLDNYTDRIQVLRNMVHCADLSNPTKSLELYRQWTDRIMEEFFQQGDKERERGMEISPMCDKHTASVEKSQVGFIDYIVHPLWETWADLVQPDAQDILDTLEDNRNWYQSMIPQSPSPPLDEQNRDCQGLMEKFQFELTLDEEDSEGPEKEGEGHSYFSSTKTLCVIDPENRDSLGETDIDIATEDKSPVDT
Chain of Cytochrome P450 3A4 (Homo sapiens) (P08684 whole entry, looked up): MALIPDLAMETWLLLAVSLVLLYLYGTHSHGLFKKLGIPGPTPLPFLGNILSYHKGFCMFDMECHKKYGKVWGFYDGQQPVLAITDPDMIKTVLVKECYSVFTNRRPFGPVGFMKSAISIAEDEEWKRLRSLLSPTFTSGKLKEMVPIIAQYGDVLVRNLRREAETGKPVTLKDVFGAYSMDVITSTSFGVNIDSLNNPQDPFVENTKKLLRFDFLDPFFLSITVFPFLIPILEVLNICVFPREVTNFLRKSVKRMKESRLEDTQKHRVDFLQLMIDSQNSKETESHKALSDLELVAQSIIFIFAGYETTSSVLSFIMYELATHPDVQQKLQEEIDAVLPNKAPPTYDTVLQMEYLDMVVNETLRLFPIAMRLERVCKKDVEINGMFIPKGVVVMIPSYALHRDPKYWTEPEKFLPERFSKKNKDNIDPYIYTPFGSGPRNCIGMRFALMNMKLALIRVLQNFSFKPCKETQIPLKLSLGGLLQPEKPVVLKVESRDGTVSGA
Chain of Cytochrome P450 2D6 (Homo sapiens) (P10635 whole entry, looked up): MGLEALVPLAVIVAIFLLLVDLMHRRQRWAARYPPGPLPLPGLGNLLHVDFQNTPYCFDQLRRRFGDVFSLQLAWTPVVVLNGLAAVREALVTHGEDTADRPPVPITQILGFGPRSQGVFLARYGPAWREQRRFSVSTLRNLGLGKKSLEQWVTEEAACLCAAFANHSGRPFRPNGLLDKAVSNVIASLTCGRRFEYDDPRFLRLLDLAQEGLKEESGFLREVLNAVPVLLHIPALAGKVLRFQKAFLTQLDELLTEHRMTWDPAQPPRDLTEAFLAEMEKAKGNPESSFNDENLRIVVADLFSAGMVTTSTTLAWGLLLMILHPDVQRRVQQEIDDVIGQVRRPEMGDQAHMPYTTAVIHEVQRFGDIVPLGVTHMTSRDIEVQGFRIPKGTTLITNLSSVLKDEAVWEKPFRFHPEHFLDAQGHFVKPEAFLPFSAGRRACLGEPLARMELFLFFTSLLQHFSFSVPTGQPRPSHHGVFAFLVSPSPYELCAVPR
Chain of Guanine nucleotide-binding protein G(i) subunit alpha-1 (Homo sapiens) (P63096 whole entry, looked up): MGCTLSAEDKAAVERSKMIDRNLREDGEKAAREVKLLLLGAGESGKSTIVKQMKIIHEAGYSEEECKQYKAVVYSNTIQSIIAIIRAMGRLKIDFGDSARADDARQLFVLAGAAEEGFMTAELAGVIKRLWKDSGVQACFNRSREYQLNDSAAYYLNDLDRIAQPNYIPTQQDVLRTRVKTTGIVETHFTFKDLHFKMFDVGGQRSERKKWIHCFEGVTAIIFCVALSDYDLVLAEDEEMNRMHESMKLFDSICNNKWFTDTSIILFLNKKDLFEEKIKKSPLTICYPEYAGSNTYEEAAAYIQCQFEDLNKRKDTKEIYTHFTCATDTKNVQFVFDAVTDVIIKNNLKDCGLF
Chain of Cytochrome P450 2C19 (Homo sapiens) (P33261 whole entry, looked up): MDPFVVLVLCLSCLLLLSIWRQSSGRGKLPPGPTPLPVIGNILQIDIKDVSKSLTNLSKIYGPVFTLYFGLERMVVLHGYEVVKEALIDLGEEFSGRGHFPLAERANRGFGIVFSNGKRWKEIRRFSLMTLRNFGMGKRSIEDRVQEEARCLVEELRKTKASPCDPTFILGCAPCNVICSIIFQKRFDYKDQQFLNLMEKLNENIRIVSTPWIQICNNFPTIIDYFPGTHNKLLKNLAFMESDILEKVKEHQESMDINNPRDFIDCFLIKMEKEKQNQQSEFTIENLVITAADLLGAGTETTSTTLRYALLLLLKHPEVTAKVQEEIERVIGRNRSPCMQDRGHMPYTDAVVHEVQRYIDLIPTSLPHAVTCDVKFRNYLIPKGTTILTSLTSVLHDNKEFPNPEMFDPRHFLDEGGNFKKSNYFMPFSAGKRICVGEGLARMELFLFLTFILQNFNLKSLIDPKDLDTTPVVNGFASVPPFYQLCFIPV

In the case of `CCCCC(CC)COC(=O)c1ccc(N(C)C)cc1` (centres undefined), the result in [1], in [2], in [4], in assay [5], in assay [6] and in [7] was inactive. Further, the outcome in assay [8], in [10], in [11] and in assay [12] was inactive. In addition, the caspase-3 activation in assay [3] was 1.94%. Also, the Potency result in [9] is “inactive”.
With `C/C=C/c1ccc(O)c(OC)c1`, the outcome in [1], in assay [2], in assay [4], in assay [5], in [6] and in assay [7] was inactive. For the same molecule, the molecule was classed as inactive in assay [8], in assay [10], in [11] and in assay [12]. Also, the caspase-3 activation in [3] is 1.5%. Besides, the Potency result in assay [9] and in assay [13] was “inactive” in each case.
As to `CC[C@H](c1ccc(O)cc1)[C@@H](CC)c1ccc(O)cc1`, the result in assay [14] was inactive.
For the molecule `OC[C@H]1O[C@@H]2O[C@H]3[C@H](O)[C@@H](O)[C@@H](O[C@H]4[C@H](O)[C@@H](O)[C@@H](O[C@H]5[C@H](O)[C@@H](O)[C@@H](O[C@H]6[C@H](O)[C@@H](O)[C@@H](O[C@H]7[C@H](O)[C@@H](O)[C@@H](O[C@H]8[C@H](O)[C@@H](O)[C@@H](O[C@H]1[C@H](O)[C@H]2O)O[C@@H]8CO)O[C@@H]7CO)O[C@@H]6CO)O[C@@H]5CO)O[C@@H]4CO)O[C@@H]3CO`, the molecule was classed as inactive in assay [1], in assay [2], in [4], in assay [5], in assay [6] and in assay [7]. In addition, the call in assay [8], in assay [10], in [11] and in [12] was inactive. Moreover, the caspase-3 activation in [3] is 1.07%. Also, the Potency entry in [9] and in assay [13] was “inactive” each time.
With `COc1cc(C)nc(-n2nc(C)cc2OC)n1`, the result in assay [14] was inactive.
`O=C1C(=O)c2ccccc2C(O)=C1C1CCC(c2ccc(Cl)cc2)CC1` (centres undefined): the molecule was called inactive in assay [14] and in assay [16]. Besides, in [15], the Potency is 2 µM (active). For the same molecule, the Potency entry in [13] was “inactive”.
As for `O=C(O)CCC(=O)Nc1ccc(S(=O)(=O)Nc2nccs2)cc1`, the call in assay [14] and in assay [16] was inactive.
Regarding `CN=C(N)NCCC[C@H](N)C(=O)O`, the result in assay [14], in [17] and in assay [18] was inactive.
As for `CN1CCC(OC(c2ccccc2)c2ccccc2)CC1`, the result in assay [14] and in assay [16] was inactive.
In the case of `CCN(CC)CCNC(=O)COc1ccc(OC)cc1`, the result in assay [14] and in assay [16] was inactive.
As to `CCc1cc(Cl)c(OC)c(C(=O)NC[C@@H]2CCCN2CC)c1O`, in [14], the result was inactive. In addition, the Potency in assay [19] was 0.0501 µM (active).
Turning to `Cc1ncc(CO)c(C=O)c1O`, the Potency entry in [13] was “inactive”.
For the molecule `CNCCc1ccccn1`, the result in assay [14] and in [16] was inactive. The Potency result in [13] is “inactive”.
On to `Nc1ccc(S(=O)(=O)Nc2cnc3ccccc3n2)cc1`, for which the outcome in assay [14] and in assay [16] was inactive.
On to `O=c1[nH]c(=O)n([C@H]2C[C@H](O)[C@@H](CO)O2)cc1F`, for which, in assay [13], the Potency result is “inactive”.
Take `CN(C)CCC[C@@]1(c2ccc(F)cc2)OCc2cc(C#N)ccc21`: the molecule was classed as inactive in assay [14], in assay [17] and in assay [16]. Further, the Potency in assay [15] and in [20] was 3.16 µM (active) throughout. Besides, the Potency result in [13] was “inactive”.
For the molecule `O=C(CCCN1CC=C(n2c(=O)[nH]c3ccccc32)CC1)c1ccc(F)cc1`, the Potency result in [15] was “inactive”. Besides, the Potency in assay [19] is 3.16 µM (active). Also, the molecule was called inactive in [16].
As to `CCCc1ncc(C[n+]2ccccc2C)c(N)n1`, the molecule was called inactive in assay [14] and in [16]. The Potency result in assay [13] was “inactive”.
